# Experimental data taken from PubChem BioAssay (Tox21).
# Results filed as inconclusive are left out. A call without a number means that no potency is given here. Activity calls are given as the source filed them. Unless noted, calls come from the whole dose curve.
# Assays:
# [1] = Nuclear factor erythroid 2-related factor 2/antioxidant responsive element (Nrf2/ARE) small molecule agonists: qHTS cell viability counter screen in human keratinocytes (AID 1919968; active = well fitted curve in the direction sought with a large enough effect in the repeat runs; an effect the other way counts as inactive or inconclusive; note: nearly all actives have a fitted effect of over 55% in size; note: potency is the fitted concentration of half-maximal effect)
# Outline: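 Parallel cytotoxicity read: KeratinoSens HaCaT cells, compound treatment 23 h, viability by CellTiter-Fluor fluorescence 1 h post-reagent.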
# [2] = Nuclear factor erythroid 2-related factor 2/antioxidant responsive element (Nrf2/ARE) small molecule agonists: luciferase reporter gene qHTS assay in human keratinocytes (AID 1919969); note: nearly all actives have a fitted effect of over 35% in size; note: potency is the fitted concentration of half-maximal effect
# [3] = molecular target: Gonadotropin-releasing hormone receptor (Homo sapiens) (UniProt P30968); assay: Human gonadotropin-releasing hormone receptor (GnRHR) small molecule agonists, calcium flux assay in GnRHR-HEK293 cells (AID 1920063); note: nearly all actives have a fitted effect of over 35% in size; note: potency is the fitted concentration of half-maximal effect
# Outline: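 Calcium flux, agonist mode, human GnRHR stably integrated in HEK293; dye 1 h at 37 C before compound; Ex/Em=480/540 kinetic read, 3 min; 15 concentrations, triplicate.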
# [4] = molecular target: KiSS-1 receptor (Homo sapiens) (UniProt Q969F8); assay: Human kisspeptin (KISS1R) small molecule agonists, calcium flux assay in KISS1R-HEK293 cells (AID 1920064; active = well fitted curve in the direction sought with a large enough effect in the repeat runs; an effect the other way counts as inactive or inconclusive)
# Outline: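 Triplicate 15-concentration series were applied to dye-loaded human KISS1R HEK293 cells, and agonist-evoked calcium fluorescence was captured for 3 min.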
# [5] = p53 small molecule agonists, cell-based qHTS assay with rat liver microsomes: qHTS cell viability counter screen (AID 1963580); note: nearly all actives have a fitted effect of over 45% in size; note: potency is the fitted concentration of half-maximal effect
# Outline: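 After the beta-lactamase ratio was read, CellTiter-Glo was added to the same wells and luminescence measured at 30 min; cells had been treated 16 h at 37 C with compounds, rat liver microsomes and NADPH (0.5 mg/mL final each).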
# [6] = p53 small molecule agonists, cell-based qHTS assay: qHTS cell viability counter screen (AID 1963581); note: nearly all actives have a fitted effect of over 45% in size; note: potency is the fitted concentration of half-maximal effect
# Outline: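 Multiplexed with the reporter read, a CellTiter-Glo step (30 min, room temperature) gauges ATP-based viability of HCT-116 p53RE-bla cells after 16 h compound incubation at 37 C.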
# [7] = molecular target: 5-hydroxytryptamine receptor 2A (Homo sapiens) (UniProt P28223); assay: 5-hydroxytryptamine receptor 2A (HTR2A) small molecule antagonists, cell-based qHTS assay (AID 1963586); note: nearly all actives have a fitted effect of over 45% in size; note: potency is the fitted concentration of half-maximal effect
# Outline: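 CHO cells stably expressing human HTR2A were plated for 18 h at 37 C, then loaded with calcium dye for 1 h. Compounds were preincubated 5 min at room temperature before DOI (4 nM solution) was added. Kinetic fluorescence was read for 3 min.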
# [8] = molecular target: 5-hydroxytryptamine receptor 2A (Homo sapiens) (UniProt P28223); assay: 5-hydroxytryptamine receptor 2A (HTR2A) small molecule agonists, cell-based qHTS assay (AID 1963587); note: nearly all actives have a fitted effect of over 30% in size; note: potency is the fitted concentration of half-maximal effect
# Outline: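 CHO cells stably expressing human HTR2A, plated 18 h, loaded with calcium dye 1 h at 37 C. Agonist mode: compounds added and intracellular calcium fluorescence recorded kinetically for 2 min at 1 sec intervals.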
# [9] = molecular target: Muscarinic acetylcholine receptor M1 (Homo sapiens) (UniProt P11229); assay: Cholinergic receptor muscarinic 1 (CHRM1) small molecule antagonists, cell-based qHTS assay (AID 1963588); note: nearly all actives have a fitted effect of over 40% in size; note: potency is the fitted concentration of half-maximal effect
# Outline: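 Compounds were tested at 15 concentrations in three independent runs. Dye-loaded CHRM1-CHO cells were exposed 5 min at room temperature before stimulation by acetylcholine added at 50nM. Intracellular calcium was read kinetically on FDSS for 3 min.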
# [10] = cAMP Responsive Elements (CRE) small molecule agonists, cell-based qHTS assay (AID 1963590)
# Outline: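 Quantitative HTS for CRE agonists: HEK 293T CRE-bla cells, overnight plating, 3 h compound incubation at 37 C/5% CO2, then 2 h room-temperature LiveBLAzer B/G FRET substrate loading.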
# [11] = molecular target: Beta-2 adrenergic receptor (Homo sapiens) (UniProt P07550); assay: Adrenergic beta2 receptor (ADRB2) small molecule antagonists, cell-based qHTS assay (AID 1963592); note: series mostly up to about 92 µM; nearly all actives have a fitted effect of over 50% in size
# Outline: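 Assay format: CHO-ADRB2 cells, 18-20hr seeding at 37C/5% CO2, then compound plus 1nM isoproterenol agonist mix for 0.5hr RT. Homogeneous time-resolved fluorescence cAMP detection after 1hr, expressed as 665/615 nm ratio.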
# [12] = molecular target: D(2) dopamine receptor (Homo sapiens) (UniProt P14416); assay: Dopamine D2 receptor (DRD2) small molecule agonists, cell-based qHTS assay (AID 1963594); note: nearly all actives have a fitted effect of over 35% in size
# Outline: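 HEK293 cells stably expressing human DRD2, pre-treated with PDE inhibitor Ro20-1724 (0.1 mM final) and compound 10 min at room temperature, then stimulated with NKH477 (200nM […]) for 30 min. cAMP read by HTRF (665/620 nm).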
# [13] = molecular target: D(2) dopamine receptor (Homo sapiens) (UniProt P14416); assay: Dopamine D2 receptor (DRD2) small molecule antagonists, cell-based qHTS assay (AID 1963595; active = well fitted inhibition curve with a large enough effect in the signal ratio in the repeat runs, with a control signal flat; the % refers to the signal ratio; note: potency is the fitted concentration of half-maximal effect)
# Outline: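 HEK293 cells stably expressing DRD2, preincubated with 0.1 mM Ro20-1724 and compounds 10 min, were stimulated with 200 nM NKH477 plus 12 nM quinpirole for 30 min at room temperature; cAMP measured by HTRF (665/620 nm).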
# [14] = G protein-coupled receptor (GPCR) small molecule agonists, calcium flux assay: HEK293 wild type cell line counter screen (AID 1920065)
# Outline: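 Non-specific calcium responders were flagged by adding DMSO-dissolved compounds to dye-loaded cells and reading 480/540 nm fluorescence each second for 3 min; ATP served as positive control.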
# [15] = p53 small molecule agonists, cell-based qHTS assay with human liver microsomes (AID 1963577)
# Outline: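 Fluorescence of the beta-lactamase reporter in p53RE-bla cells, detected with LiveBLAzer substrate (2 h, room temperature, dark), served as the read-out after 16 h compound exposure at 37 C with human liver microsomes and NADPH, each 0.5 mg/mL final.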
# [16] = p53 small molecule agonists, cell-based qHTS assay with rat liver microsomes (AID 1963578)
# Outline: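 Cells carrying a p53 response element–beta-lactamase reporter were plated and rested 5 h, then dosed with compound in DMSO plus rat liver microsomes and NADPH, each at 0.5 mg/mL final. After 16 h at 37 C, LiveBLAzer substrate was added for 2 h.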
# [17] = p53 small molecule agonists, cell-based qHTS assay with human liver microsomes: qHTS cell viability counter screen (AID 1963579); note: nearly all actives have a fitted effect of over 45% in size; note: potency is the fitted concentration of half-maximal effect
# Outline: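 Cytotoxicity counter screen: p53RE-bla, 4,000 cells/well; 5 h settle, 37 C/5% CO2; cpd + HLM 0.5 mg/mL + NADPH 0.5 mg/mL (final); 16 h, 37 C; CellTiter-Glo, 30 min RT, luminescence.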
# [18] = p53 small molecule agonists, cell-based qHTS assay (AID 1963582; active = well fitted activation curve with a large enough effect in the signal ratio in the repeat runs, not every such curve was filed as active; the % refers to the signal ratio)
# Outline: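 Beta-lactamase reporter cells (p53RE-bla) treated with compounds for 16 h at 37 C; FRET substrate, 2 h, room temperature; fluorescence intensity.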
# [19] = molecular target: Muscarinic acetylcholine receptor M1 (Homo sapiens) (UniProt P11229); assay: Cholinergic receptor muscarinic 1 (CHRM1) small molecule agonists, cell-based qHTS assay (AID 1963589); note: nearly all actives have a fitted effect of over 35% in size
# Outline: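 qHTS, 15-point titration, 3 independent runs: compounds pin-transferred onto dye-loaded CHRM1-CHO cells (human M1), calcium fluorescence followed every second to detect agonism.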
# [20] = cAMP Responsive Elements (CRE) small molecule antagonists, cell-based qHTS assay (AID 1963591; active = well fitted inhibition curve with a large enough effect in the signal ratio in the repeat runs, not every such curve was filed as active; the % refers to the signal ratio)
# Outline: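 Fluorescence intensity from cleaved LiveBLAzer B/G substrate (2 h, room temperature) quantified CRE-bla activity in HEK 293T cells exposed 3 h to compound with 0.25 uM final NKH477.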
# D(2) dopamine receptor (Homo sapiens), sequence (P14416 whole entry, looked up): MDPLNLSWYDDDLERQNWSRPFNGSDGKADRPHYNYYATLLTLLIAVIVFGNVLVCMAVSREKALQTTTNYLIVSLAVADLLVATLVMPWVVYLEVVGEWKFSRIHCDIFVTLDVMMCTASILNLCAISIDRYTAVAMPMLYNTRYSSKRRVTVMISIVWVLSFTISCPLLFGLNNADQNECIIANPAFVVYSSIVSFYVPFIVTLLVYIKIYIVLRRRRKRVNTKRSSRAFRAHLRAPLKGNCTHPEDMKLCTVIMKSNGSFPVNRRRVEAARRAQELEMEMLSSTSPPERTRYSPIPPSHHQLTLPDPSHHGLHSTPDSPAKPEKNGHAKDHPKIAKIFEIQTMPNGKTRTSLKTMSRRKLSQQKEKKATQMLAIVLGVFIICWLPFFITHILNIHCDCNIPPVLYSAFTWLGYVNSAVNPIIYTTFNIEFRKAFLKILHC
# Gonadotropin-releasing hormone receptor (Homo sapiens), sequence (P30968 whole entry, looked up): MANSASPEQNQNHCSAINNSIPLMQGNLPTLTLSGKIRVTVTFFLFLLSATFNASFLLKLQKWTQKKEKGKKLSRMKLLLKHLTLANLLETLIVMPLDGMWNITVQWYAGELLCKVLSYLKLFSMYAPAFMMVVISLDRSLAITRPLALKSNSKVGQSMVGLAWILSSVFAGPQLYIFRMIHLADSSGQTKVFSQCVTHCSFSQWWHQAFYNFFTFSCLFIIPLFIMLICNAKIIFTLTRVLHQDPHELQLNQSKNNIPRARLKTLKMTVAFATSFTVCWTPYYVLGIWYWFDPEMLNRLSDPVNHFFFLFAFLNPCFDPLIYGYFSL
# Beta-2 adrenergic receptor (Homo sapiens), sequence (P07550 whole entry, looked up): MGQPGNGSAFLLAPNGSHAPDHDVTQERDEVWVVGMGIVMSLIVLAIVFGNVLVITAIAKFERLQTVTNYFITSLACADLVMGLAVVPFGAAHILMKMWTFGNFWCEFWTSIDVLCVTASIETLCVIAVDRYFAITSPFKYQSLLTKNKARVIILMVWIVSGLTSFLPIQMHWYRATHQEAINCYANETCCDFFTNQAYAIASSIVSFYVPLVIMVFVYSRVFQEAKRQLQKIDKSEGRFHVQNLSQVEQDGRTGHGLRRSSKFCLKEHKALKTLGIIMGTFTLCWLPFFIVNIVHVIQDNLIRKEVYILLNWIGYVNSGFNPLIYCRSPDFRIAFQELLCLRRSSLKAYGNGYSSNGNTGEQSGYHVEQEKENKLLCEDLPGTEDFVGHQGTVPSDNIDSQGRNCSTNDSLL
# Muscarinic acetylcholine receptor M1 (Homo sapiens), sequence (P11229 whole entry, looked up): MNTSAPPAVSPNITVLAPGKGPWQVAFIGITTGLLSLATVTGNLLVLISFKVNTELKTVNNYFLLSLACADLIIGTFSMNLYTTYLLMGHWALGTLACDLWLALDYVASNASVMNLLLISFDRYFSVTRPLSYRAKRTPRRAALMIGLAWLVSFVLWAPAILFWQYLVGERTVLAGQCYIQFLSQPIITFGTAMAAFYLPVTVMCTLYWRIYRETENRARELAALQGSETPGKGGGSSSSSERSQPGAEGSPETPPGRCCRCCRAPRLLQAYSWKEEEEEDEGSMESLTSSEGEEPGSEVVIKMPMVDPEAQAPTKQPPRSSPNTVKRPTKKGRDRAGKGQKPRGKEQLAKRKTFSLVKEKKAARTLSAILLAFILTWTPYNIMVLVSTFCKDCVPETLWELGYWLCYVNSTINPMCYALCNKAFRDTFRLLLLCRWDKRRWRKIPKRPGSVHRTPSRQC
# 5-hydroxytryptamine receptor 2A (Homo sapiens), sequence (P28223 whole entry, looked up): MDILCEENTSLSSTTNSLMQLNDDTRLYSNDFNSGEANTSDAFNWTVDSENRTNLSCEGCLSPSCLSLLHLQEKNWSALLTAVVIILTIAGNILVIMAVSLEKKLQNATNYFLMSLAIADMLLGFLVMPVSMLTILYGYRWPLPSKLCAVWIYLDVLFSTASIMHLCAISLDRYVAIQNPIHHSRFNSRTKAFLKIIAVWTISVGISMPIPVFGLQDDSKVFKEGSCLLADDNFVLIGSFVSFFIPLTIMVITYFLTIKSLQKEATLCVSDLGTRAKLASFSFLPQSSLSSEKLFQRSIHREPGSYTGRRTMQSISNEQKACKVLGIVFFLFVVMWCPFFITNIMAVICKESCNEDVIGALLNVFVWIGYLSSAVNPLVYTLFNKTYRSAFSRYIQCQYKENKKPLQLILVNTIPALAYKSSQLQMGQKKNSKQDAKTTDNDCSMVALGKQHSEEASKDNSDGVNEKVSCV
# KiSS-1 receptor (Homo sapiens), sequence (Q969F8 whole entry, looked up): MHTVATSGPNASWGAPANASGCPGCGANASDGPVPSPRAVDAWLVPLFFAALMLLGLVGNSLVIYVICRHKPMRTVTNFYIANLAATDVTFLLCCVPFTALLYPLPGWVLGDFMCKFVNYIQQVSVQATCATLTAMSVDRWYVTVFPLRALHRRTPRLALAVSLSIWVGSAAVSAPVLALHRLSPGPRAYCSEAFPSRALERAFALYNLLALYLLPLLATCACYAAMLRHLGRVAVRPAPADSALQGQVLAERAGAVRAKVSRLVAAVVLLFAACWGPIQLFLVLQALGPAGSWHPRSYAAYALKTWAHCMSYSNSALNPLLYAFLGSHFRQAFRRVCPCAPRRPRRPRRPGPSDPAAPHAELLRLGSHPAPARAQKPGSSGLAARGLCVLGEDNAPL
SMILES,Potency [1],Potency [2],Potency [3],Potency [4],Potency [5],Potency [6],Potency [7],Potency [8],Potency [9],Potency [10],Potency [11],Potency [12],Potency [13],Potency [14],Potency [15],Potency [16],Potency [17],Potency [18],Potency [19],Potency [20]
NNC(N)=O,inactive,inactive,inactive,inactive,inactive,inactive,inactive,inactive,inactive,inactive,inactive,inactive,inactive,–,–,–,–,–,–,–
O=C1OC(CCN2CCCCC2)OC1(c1ccccc1)c1ccccc1 (stereo not drawn),inactive,29.8 µM (active),inactive,–,inactive,inactive,–,inactive,2.31 µM (active),inactive,–,inactive,–,inactive,inactive,inactive,inactive,inactive,inactive,inactive
CC(C)(C)C(O)C(Oc1ccc(Cl)cc1)n1cncn1 (stereo not drawn),inactive,68.6 µM (active),inactive,–,–,inactive,–,inactive,–,inactive,–,–,inactive,inactive,–,inactive,inactive,inactive,–,–
CC(C)(C)OC(=O)c1ncn2c1[C@@H]1CCCN1C(=O)c1c(Br)cccc1-2,inactive,inactive,inactive,–,inactive,inactive,inactive,inactive,inactive,–,–,inactive,inactive,inactive,–,–,inactive,–,inactive,–
O=C(Nc1ccc(F)cc1F)c1cccnc1Oc1cccc(C(F)(F)F)c1,inactive,inactive,inactive,inactive,–,inactive,inactive,inactive,inactive,–,–,inactive,inactive,–,–,–,inactive,–,inactive,–
CCOC(=O)CC(=O)CCl,inactive,68.6 µM (active),inactive,–,inactive,inactive,inactive,–,inactive,inactive,inactive,–,inactive,inactive,inactive,inactive,inactive,–,inactive,inactive
O=c1oc2ccccc2c(O)c1C1CCCc2ccccc21 (stereo not drawn),inactive,inactive,inactive,–,inactive,inactive,–,inactive,inactive,inactive,–,inactive,inactive,inactive,inactive,inactive,inactive,–,inactive,inactive
O=C1NCN(c2ccccc2)C12CCN(CC1COc3ccccc3O1)CC2 (stereo not drawn),inactive,inactive,inactive,–,inactive,inactive,–,0.0425 µM (active),–,–,–,inactive,0.0376 µM (active),inactive,inactive,inactive,inactive,–,inactive,–
O=[N+]([O-])c1ccc2ccc3cccc4ccc1c2c34,inactive,61.1 µM (active),inactive,–,inactive,inactive,inactive,inactive,inactive,inactive,–,inactive,inactive,inactive,inactive,–,inactive,inactive,inactive,inactive
CCC[CH2][Sn]([CH2]CCC)([CH2]CCC)[O]C(=O)c1ccccc1,1.09 µM (active),0.969 µM (active),4.9 µM (active),–,4.58 µM (active),1.62 µM (active),1.33 µM (active),21.9 µM (active),–,–,–,inactive,4.86 µM (active),inactive,inactive,inactive,3.24 µM (active),–,–,–
O=C(Oc1ccc(Br)cc1)N1CCN2CCC1CC2,inactive,inactive,inactive,–,inactive,inactive,inactive,inactive,–,inactive,inactive,–,inactive,inactive,–,inactive,inactive,inactive,inactive,inactive
O=[N+]([O-])c1cccc2cccc([N+](=O)[O-])c12,inactive,inactive,inactive,–,inactive,inactive,–,inactive,inactive,–,inactive,inactive,inactive,inactive,–,–,inactive,–,–,inactive
C=CCC1(C(C)CC)C(=O)NC(=O)NC1=O (stereo not drawn),inactive,inactive,inactive,–,inactive,inactive,inactive,inactive,inactive,inactive,inactive,inactive,inactive,inactive,–,inactive,–,inactive,inactive,–
C[C@@H](Oc1ccc(Cl)cc1Cl)C(=O)O,inactive,inactive,inactive,–,inactive,inactive,inactive,inactive,inactive,–,inactive,inactive,inactive,inactive,inactive,–,inactive,–,inactive,–
O=[N+]([O-])c1cc([N+](=O)[O-])c2ccccc2c1,inactive,17.2 µM (active),inactive,–,–,–,–,inactive,–,–,inactive,inactive,–,inactive,inactive,inactive,–,inactive,–,–
Cc1cccc(OP(=O)(Oc2cccc(C)c2)Oc2cccc(C)c2)c1,inactive,inactive,inactive,–,inactive,inactive,inactive,inactive,inactive,inactive,inactive,inactive,inactive,inactive,–,–,inactive,inactive,inactive,inactive
C/C=C/C=O,inactive,58.4 µM (active),inactive,–,inactive,inactive,inactive,inactive,–,inactive,inactive,inactive,inactive,inactive,–,–,inactive,–,inactive,inactive
CCOc1ccc(C(C)(C)COCc2cccc(Oc3ccccc3)c2)cc1,inactive,inactive,inactive,–,inactive,–,inactive,inactive,inactive,inactive,inactive,inactive,inactive,inactive,–,inactive,inactive,inactive,–,inactive
